# Measured potencies and affinities stand elsewhere.
# Tested on: Cryptococcus neoformans
# Conditions: Concentration 20 uM; ASSAY_TEST Inhibition of Fungal Growth; detection method Resazurin; Absorption (OD600-OD570); plate type 384well; NBS; CORNING #3640
row,Compound,Inhibition [%]
1,Cc1cc(Cl)ccc1NC(=O)CCc1ccc(S(=O)(=O)NCC(C)C)cc1,-9.04
2,CNC(=O)C1Cc2ccccc2N1C(=O)Cc1ccc(F)cc1 (stereo not given),-12.98
3,CC(C)(C)OC(=O)N1CCN(c2cc(-c3ccc(Oc4ccccc4)cc3)n[nH]2)CC1,-7.43
4,Nc1ccc(C(=O)Nc2ccc(-c3nc4ccccc4o3)cc2)cc1,-12.24
5,CC(C)n1ncc2c(C(=O)NCC(c3cccs3)N3CCOCC3)cc(-c3ccccc3)nc21 (stereo not given),-15.65
6,CNC(=O)C1Cc2c([nH]c3cc(Cl)ccc23)C2(CCN(CCc3ccccc3)CC2)N1 (stereo not given),-13.49
7,Cc1c[nH]c(CCNC(=O)c2cc(-c3ccc(Cl)cc3)cs2)n1,-12.96
8,Cc1ccc(-c2cc(C(=O)Nc3cccnc3)c3cc(Br)ccc3n2)cc1,-8.45
9,Cl.Cn1ccnc1CNCCS(=O)(=O)c1cccc(Nc2ccc(-c3cccc(F)c3)cn2)c1,-9.08
10,CNC1C(OC2C(OC3C(O)C(O)C(NC(=N)N)C(O)C3NC(=N)N)OC(C)C2(O)C=O)OC(CO)C(O)C1O.CNC1C(OC2C(OC3C(O)C(O)C(NC(=N)N)C(O)C3NC(=N)N)OC(C)C2(O)C=O)OC(CO)C(O)C1O.O=S(=O)(O)O.O=S(=O)(O)O.O=S(=O)(O)O (stereo not given),-8.51
11,COC(=O)c1ccc(F)cc1NS(=O)(=O)c1cccc(-c2cnn(Cc3ccccc3)c2)c1,12.85
12,COc1cccc(CC(=O)N2CCC(n3c(C)nc4ccc(F)cc43)CC2)c1,-4.62
13,OC[C@H]1O[C@@H](n2c3ccc(Cl)cc3c3c(-c4cc5ccccc5o4)ncnc32)C(O)[C@H]1O (stereo not given in full),3.55
14,CC(C)NCC(=O)Nc1cccc(C(=O)Nc2cccc(C(F)(F)F)c2)c1,-11.79
15,FC(F)(F)c1nnc2ccc(Cl)nn12,2.75
16,O=C1COCc2ccc(Br)cc2N1Cc1ccc(C(F)(F)F)cc1,-5.61
17,CCCS(=O)(=O)N1CCC(CO)(Cc2ccccc2C(F)(F)F)CC1,-2.93
18,CN1CCN(S(=O)(=O)c2ccc(-c3ccc4c(Nc5ccc6nn[nH]c6c5)ccnc4c3)cc2)CC1,-7.38

row,Compound,Inhibition [%]
1,Cc1cc2nc(NC(=O)C(C)(C)C)nc(Cl)c2n1Cc1ccc(Cl)cc1,-0.22
2,Clc1ccc(CCNc2cc(-c3ccccc3)nc3ncnn23)cc1,-16.06
3,CCNC(=O)C(C)Nc1nc(-c2cccnc2)nc2sc(C)c(C)c12 (stereo not given),-4.41
4,O=C(NCc1ccco1)N1CCN(Cc2ccc(Cl)s2)CC1,-2.89
5,Cc1cnc(N2CCN[C@@H](Cc3ccccc3)C2)nc1Oc1ccc(-n2ccnc2)cc1.Cl,-5.74
6,O=C(Nc1nc(-c2ccccn2)cs1)c1cncn1-c1ccccc1,-8.18
7,CC(C)(C)n1nc(Cc2cccc3ccccc23)c2c(N)ncnc21,-9.17
8,CC1CCCN(C(=O)C(C)Nc2cc(Cl)ccc2N2CCOCC2)C1 (stereo not given),-4.76
9,CN1CCC(c2cc(-c3ccncc3)c(-c3ccc(F)cc3)[nH]2)CC1,8.69
10,CC(=O)Nc1ccc(-c2noc(CC3CCCN(Cc4cccc(F)c4C)C3)n2)cc1 (stereo not given),-9.66
11,Cc1cc(OCC(=O)NCc2ccccc2)c2cc(Br)ccc2n1,-5.48
12,O=C1[C@@H](Oc2ccccc2)[C@@H](c2ccc(Cl)cc2)N1CCn1cnc2c(NCc3ccccc3)ncnc21,-6.99
13,Cc1cc(C)cc(COc2ccc3c(C)c(CCC(=O)O)c(=O)oc3c2C)c1,-0.19
14,Cc1cccc(-c2nc(Nc3ccncn3)c3sccc3n2)n1,61.44
15,Cc1cc(Cl)c(S(=O)(=O)N2CCCC2)cc1OCC(=O)NC1CCCCC1,-9.39
16,CCOc1ccccc1C(=O)Nc1cccc(-c2nc3ncccn3c2C)c1,-7.75
17,COc1cc2ncnc(NC3CCN(Cc4ccccc4)CC3)c2cc1OC,4.42

# From ChEMBL document CHEMBL4513149, “CO-ADD screening of MMV (CH) - MMV compounds” (2021)
